# Measurements reported in the supplement of paper PMC12282887.
# ± gives the standard deviation of the averaged measurements.
# Tests used:
# Test in all cases: promoter activity interaction Z-score (Lux/OD deviation from empty-vector control); higher = stronger promoter induction by the compound
# [1] = test system: E. coli BW25113 acrABp lux reporter
# In short: (§1)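 E. coli BW25113, as wild type or one of three single-gene deletion strains, carried low-copy luxCDABE promoter reporters and grew in 40 µl LB Lennox in 384-well plates at 37°C, with OD600 and luminescence read every 30 min for 12 h. Each compound was run at four 1:2 dilutions in biological duplicates, integration spanned 0–8 h for wild type and 1–9 h for deletion strains, and wells under 10% of the median growth value were dropped. The score is the Z-transformed residual of growth-normalised luminescence fitted against a control.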
# [2] = test system: E. coli BW25113 micFp lux reporter
# In short: as §1
# [3] = test system: E. coli BW25113 ompFp lux reporter
# In short: as §1
# [4] = test system: E. coli BW25113 robp lux reporter
# In short: as §1
# [5] = test system: E. coli BW25113 soxSp lux reporter
# In short: as §1
# [6] = test system: E. coli BW25113 tolCp lux reporter
# In short: as §1
# [7] = 13.7 µg/ml, genetic background: wild type
# [8] = 13.7 µg/ml, genetic background: ΔmarA
# [9] = 13.7 µg/ml, genetic background: Δrob
# [10] = 13.7 µg/ml, genetic background: ΔsoxS
# [11] = 27.5 µg/ml, genetic background: wild type
# [12] = 27.5 µg/ml, genetic background: ΔmarA
# [13] = 27.5 µg/ml, genetic background: Δrob
# [14] = 27.5 µg/ml, genetic background: ΔsoxS
# [15] = 54.9 µg/ml, genetic background: wild type
# [16] = 54.9 µg/ml, genetic background: ΔmarA
# [17] = 54.9 µg/ml, genetic background: Δrob
# [18] = 54.9 µg/ml, genetic background: ΔsoxS
# [19] = 109.8 µg/ml, genetic background: wild type
# [20] = 109.8 µg/ml, genetic background: ΔmarA
# [21] = 109.8 µg/ml, genetic background: Δrob
# [22] = 109.8 µg/ml, genetic background: ΔsoxS
structure (smiles),measurement,setting,value
CNC[C@H](O)c1ccc(O)c(O)c1 [Adrenalin],promoter activity interaction Z-score,[1]; [7],-0.118 ± 0.26
same,promoter activity interaction Z-score,[1]; [8],-0.4 ± 0.56
same,promoter activity interaction Z-score,[1]; [9],0.0418 ± 0.19
same,promoter activity interaction Z-score,[1]; [10],-0.382 ± 0.4
same,promoter activity interaction Z-score,[1]; [11],-0.0931 ± 0.1
same,promoter activity interaction Z-score,[1]; [12],0.531 ± 0.016
same,promoter activity interaction Z-score,[1]; [13],-0.104 ± 0.11
same,promoter activity interaction Z-score,[1]; [14],-0.043 ± 0.052
same,promoter activity interaction Z-score,[1]; [15],-0.373 ± 0.29
same,promoter activity interaction Z-score,[1]; [16],0.688 ± 0.54
same,promoter activity interaction Z-score,[1]; [17],-0.345 ± 0.12
same,promoter activity interaction Z-score,[1]; [18],-0.566 ± 0.013
same,promoter activity interaction Z-score,[1]; [19],-0.472 ± 0.26
same,promoter activity interaction Z-score,[1]; [20],0.342 ± 0.19
same,promoter activity interaction Z-score,[1]; [21],0.0555 ± 0.04
same,promoter activity interaction Z-score,[1]; [22],0.539 ± 0.12
same,promoter activity interaction Z-score,[2]; [7],-0.11 ± 0.0085
same,promoter activity interaction Z-score,[2]; [8],-0.0104 ± 0.018
same,promoter activity interaction Z-score,[2]; [9],0.263 ± 0.12
same,promoter activity interaction Z-score,[2]; [10],-0.351 ± 0.072
same,promoter activity interaction Z-score,[2]; [11],-0.259 ± 0.091
same,promoter activity interaction Z-score,[2]; [12],-0.0735 ± 0.14
same,promoter activity interaction Z-score,[2]; [13],0.173 ± 0.31
same,promoter activity interaction Z-score,[2]; [14],0.192 ± 0.11
same,promoter activity interaction Z-score,[2]; [15],-0.122 ± 0.19
same,promoter activity interaction Z-score,[2]; [16],0.0635 ± 0.093
same,promoter activity interaction Z-score,[2]; [17],0.189 ± 0.21
same,promoter activity interaction Z-score,[2]; [18],-0.508 ± 0.077
same,promoter activity interaction Z-score,[2]; [19],-0.426 ± 0.33
same,promoter activity interaction Z-score,[2]; [20],-0.136 ± 0.074
same,promoter activity interaction Z-score,[2]; [21],0.0853 ± 0.074
same,promoter activity interaction Z-score,[2]; [22],-0.142 ± 0.14
same,promoter activity interaction Z-score,[3]; [7],0.379 ± 0.018
same,promoter activity interaction Z-score,[3]; [8],-0.309 ± 0.22
same,promoter activity interaction Z-score,[3]; [9],-0.171 ± 0.37
same,promoter activity interaction Z-score,[3]; [10],-0.679 ± 0.25
same,promoter activity interaction Z-score,[3]; [11],0.362 ± 0.017
same,promoter activity interaction Z-score,[3]; [12],0.00142 ± 0.52
same,promoter activity interaction Z-score,[3]; [13],-0.0408 ± 0.55
same,promoter activity interaction Z-score,[3]; [14],-0.0291 ± 0.36
same,promoter activity interaction Z-score,[3]; [15],-0.597 ± 0.18
same,promoter activity interaction Z-score,[3]; [16],0.175 ± 0.27
same,promoter activity interaction Z-score,[3]; [17],-1.07 ± 0.55
same,promoter activity interaction Z-score,[3]; [18],-0.961 ± 0.21
same,promoter activity interaction Z-score,[3]; [19],-0.0147 ± 0.25
same,promoter activity interaction Z-score,[3]; [20],-0.377 ± 0.44
same,promoter activity interaction Z-score,[3]; [21],-0.876 ± 1.6
same,promoter activity interaction Z-score,[3]; [22],-0.239 ± 0.22
same,promoter activity interaction Z-score,[4]; [7],-0.189 ± 0.26
same,promoter activity interaction Z-score,[4]; [8],-0.738 ± 0.13
same,promoter activity interaction Z-score,[4]; [9],-0.362 ± 0.49
same,promoter activity interaction Z-score,[4]; [10],-0.567 ± 0.17
same,promoter activity interaction Z-score,[4]; [11],0.83 ± 0.5
same,promoter activity interaction Z-score,[4]; [12],-0.178 ± 0.0036
same,promoter activity interaction Z-score,[4]; [13],-0.489 ± 0.6
same,promoter activity interaction Z-score,[4]; [14],-0.00139 ± 0.12
same,promoter activity interaction Z-score,[4]; [15],-0.414 ± 0.15
same,promoter activity interaction Z-score,[4]; [16],-0.097 ± 0.33
same,promoter activity interaction Z-score,[4]; [17],-0.505 ± 1.8
same,promoter activity interaction Z-score,[4]; [18],-0.645 ± 0.021
same,promoter activity interaction Z-score,[4]; [19],-0.53 ± 0.61
same,promoter activity interaction Z-score,[4]; [20],-0.598 ± 0.62
same,promoter activity interaction Z-score,[4]; [21],-1.48 ± 0.78
same,promoter activity interaction Z-score,[4]; [22],-1.95 ± 0.2
same,promoter activity interaction Z-score,[5]; [7],0.381 ± 0.43
same,promoter activity interaction Z-score,[5]; [8],0.0748 ± 0.12
same,promoter activity interaction Z-score,[5]; [9],0.425 ± 0.29
same,promoter activity interaction Z-score,[5]; [10],-0.181 ± 0.096
same,promoter activity interaction Z-score,[5]; [11],0.23 ± 0.19
same,promoter activity interaction Z-score,[5]; [12],0.131 ± 0.16
same,promoter activity interaction Z-score,[5]; [13],0.208 ± 0.28
same,promoter activity interaction Z-score,[5]; [14],0.264 ± 0.64
same,promoter activity interaction Z-score,[5]; [15],0.0152 ± 0.17
same,promoter activity interaction Z-score,[5]; [16],-0.0453 ± 0.22
same,promoter activity interaction Z-score,[5]; [17],0.121 ± 0.0073
same,promoter activity interaction Z-score,[5]; [18],-0.333 ± 0.19
same,promoter activity interaction Z-score,[5]; [19],-0.143 ± 0.091
same,promoter activity interaction Z-score,[5]; [20],-0.248 ± 0.045
same,promoter activity interaction Z-score,[5]; [21],0.0524 ± 0.1
same,promoter activity interaction Z-score,[5]; [22],0.0254 ± 0.36
same,promoter activity interaction Z-score,[6]; [7],-0.595 ± 0.65
same,promoter activity interaction Z-score,[6]; [8],-0.333 ± 0.39
same,promoter activity interaction Z-score,[6]; [9],0.343 ± 0.15
same,promoter activity interaction Z-score,[6]; [10],-0.571 ± 0.34
same,promoter activity interaction Z-score,[6]; [11],-0.0385 ± 0.61
same,promoter activity interaction Z-score,[6]; [12],-0.394 ± 0.82
same,promoter activity interaction Z-score,[6]; [13],-0.578 ± 0.57
same,promoter activity interaction Z-score,[6]; [14],1.04 ± 1.6
same,promoter activity interaction Z-score,[6]; [15],-0.749 ± 0.67
same,promoter activity interaction Z-score,[6]; [16],0.176 ± 0.046
same,promoter activity interaction Z-score,[6]; [17],-0.0706 ± 0.3
same,promoter activity interaction Z-score,[6]; [18],0.0714 ± 0.89
same,promoter activity interaction Z-score,[6]; [19],-0.414 ± 0.029
same,promoter activity interaction Z-score,[6]; [20],-0.30805 ± 0.0003
same,promoter activity interaction Z-score,[6]; [21],-0.0487 ± 0.27
same,promoter activity interaction Z-score,[6]; [22],-0.39 ± 1.4
